# Measurements reported in PubChem BioAssay (Tox21).
# Several values for one entry are separate records, joined by “and”; a condition that tells them apart may be missing. Equal entries are not always repeated. Inconclusive results are not listed. A structure can be active in one record and inactive in another. Activity calls are given as the source filed them. How the calls were made is not given here.
# Test: qHTS assay to identify small molecule antagonists of the estrogen related receptor signaling pathway with the pleiotropic PPARgamma coactivator (PGC) from Tox21 10K library (AID 1224841); further: actives are mostly falling curves and most rising ones were filed inactive; nearly all actives have a fitted effect of over 50% in size
# Conditions: PGC/ERR reporter cell line, ONE-Glo luciferase, 18 h; series mostly up to 92.4 µM; activity, negative = inhibition: at the top concentration
# Procedure, shortened: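 One-Glo luminescence, measured after half an hour at room temperature, quantified reporter output of PGC/ERR cells. These had been plated at 2,000 per well, incubated 6 h, dosed with compounds in DMSO, then kept 18 h at 37 C.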
# On the % scale 0 is the no-effect control and ±100 the full control effect; potency means the concentration at half of the fitted maximal effect.
Compound,Potency,"activity, negative = inhibition"
C#CCOS(=O)OC1CCCCC1Oc1ccc(C(C)(C)C)cc1 (stereo not given),3.86 µM (active) and 3.06 µM (active),
C1=Cc2cccc3cccc1c23,190 nM (active) and inactive,
CCCCN(CC)c1c([N+](=O)[O-])cc(C(F)(F)F)cc1[N+](=O)[O-],inactive,
CCOC(=S)S,,-16.9% (inactive)
Cc1ccc2c(c1N)C(=O)c1ccccc1C2=O,inactive,
NNC(=S)NN,62.8 µM (active) and 61.1 µM (active),
O=C(Nc1ccc(Br)cc1)c1cc(Br)cc(Br)c1O,13.6 µM (active) and 13.7 µM (active) and inactive,
CCOCN(C(=O)CCl)c1c(C)cccc1CC,36.4 µM (active) and 13.7 µM (active),
O=P(Oc1ccccc1)(Oc1ccccc1)Oc1ccccc1,13.6 µM (active),
c1ccc(NNc2ccccc2)cc1,inactive,
ClC1C(Cl)C(Cl)C(Cl)C(Cl)C1Cl (stereo not given),inactive and 68.6 µM (active),
CCC(C)c1cc([N+](=O)[O-])cc([N+](=O)[O-])c1O (stereo not given),inactive and 10.9 µM (active),
CC(C)c1ccc(CO)cc1,inactive,
CCCCC(CC)COC(=O)Cl (stereo not given),inactive,
Oc1cc(Cl)ccc1Oc1ccc(Cl)cc1Cl,33.2 µM (active),
